Records with an inconclusive call do not appear. Calls of active or inactive are those of the source. How the source made its calls: active means hit-call score of the fitted dose curve at least 0.9, where 1 is the maximum; inconclusive means response in the unintended direction; inactive means score below 0.9.
assay: Tanguay_ZF_120hpf_OTIC_legacy: (Legacy) Oregon State University Tanguay Lab 120 Hour Post-fertilization zebrafish Assay for Otic Vesicle Malformation (AID 2283639)
Protocol: Tanguay_ZF_120hpf_legacy is a whole embryo, multiplexed endpoint assay using zebrafish larvae exposed for 120 hours post fertilization on a 96-well plate.Tanguay_ZF_120hpf_OTIC_legacy is one of one assay component(s) measured or calculated from the Tanguay_ZF_120hpf_legacy assay. It is designed to make measurements of zebrafish development as detected with brightfield microscopy of developing zebrafish embryos.Data from the assay component Tanguay_ZF_120hpf_OTIC_legacy was analyzed into 1 assay endpoints. This assay endpoint, Tanguay_ZF_120hpf_OTIC_legacy, was analyzed in the positive analysis fitting direction relative to DMSO as the negative control and baseline of activity. Using a type of morphology reporter, gain-of-signal activity can be used to understand changes in developmentals as they relate to the whole embryo. To generalize the intended target to other relatable targets, this assay endpoint is annotated to the zebrafish development intended target family, where the subfamily is otic vesicle morphogenesis.
Zebrafish husbandry: Tropical 5D wild-type adult zebrafish were housed in at an approximate density of 1000 per 100 gallon tank at the Sinnhuber Aquatic Research Laboratory, Oregon State University, Corvallis, OR. Each tank was kept at standard laboratory conditions of 28C on a 14-h light/10-h dark photoperiod in fish water consisting of reverse osmosis water supplemented with a commercially available salt (Instant Ocean). Spawning funnels were placed into the tanks the night prior, and embryos were collected and staged. […] Ten microliters of each row of dilution plate 2 was added to 2 exposure plates. The final DMSO concentration used was 0.64% (vol/vol). Thirty-two embryos were also exposed to 5uM trimethyltin chloride (positive control). Plates were sealed to prevent evaporation and foil covered to reduce light exposure and kept in a 28C incubator. Embryos were statically exposed until 120 hpf. At 24 hpf, embryos were assessed for photomotor response using a custom photomotor response analysis tool (PRAT) and for developmental toxicity endpoints (MO24: mortality at 24 hpf, DP: developmental progression, SM: spontaneous movement, and NC: notochord distortion). At 120 hpf, locomotor activity was measured using Viewpoint Zebralab and assessed for 18 endpoints. Zebrafish acquisition and analysis program (ZAAP), a custom program designed to inventory, acquire, and manage zebrafish data, was used to collect developmental endpoints as either present or absent (i.e., binary responses were recorded). If mortality occurred for an embryo (at either 24 or 120 hpf), the non-mortality endpoints were not measured.

| Compound | outcome |
| --- | --- |
| OCC(CO)(CBr)CBr | inactive |
| O=C(CCCN1CCC(O)(c2ccc(Cl)cc2)CC1)c1ccc(F)cc1 | inactive |
| CS(=O)(=O)c1ccc([C@@H](CC2CCCC2)C(=O)Nc2cnccn2)cc1Cl | inactive |
| CC(=O)Nc1ccc(O)cc1 | inactive |
| O=C(c1ccccc1)c1ccccc1 | inactive |
| CCCCC(CC)C(=O)O (stereo not drawn) | inactive |
| Cc1[nH]nc2c1N=C(c1ccccc1Cl)c1cc([N+](=O)[O-])ccc1N2 | inactive |
| CCCCCCCCCCCCOS(=O)(=O)O | inactive |
| N=C(N)c1ccc(OCCCCCOc2ccc(C(=N)N)cc2)cc1 | inactive |
| O=C1NS(=O)(=O)c2ccccc21 | inactive |
| CN(C)CCOC(c1ccccc1)c1ccccc1 | inactive |
| CCCCCCCCCCCCCCC | inactive |
| CCC(C)c1ccccc1O (stereo not drawn) | inactive |

Reference: PubChem BioAssay (EPA / NIEHS)
